Assay outcomes as filed in PubChem BioAssay.
N-glyco inh – N-linked glycosylation inhibition. AID 588692. D54 ERlucT glycosylation luciferase reporter, 24 h; percent of 100 nM tunicamycin response. 360,000 tested, 0.23% active. reporter increase, % at 12.5 µM;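 active = mean luciferase reporter signal, scaled so untreated is 0 and the glycosylation-blocking control 100, at or above a set limit in every replicate; inconclusive = mean reaches the limit but not every replicate does; inactive = mean below the limit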;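 also: luciferase carries N-glycosylation sites so blocking glycosylation raises the light; 0% = median of neutral control wells and 100% = median of 100 nM tunicamycin wells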
CASP6 VEID inh – inhibitors of human caspase-6 | P55212 | purified caspase-6, Z-VEID-R110 cleavage fluorescence | inhibition, % at 12.5 µM | 350,000 tested, 0.53% active | AID 686996;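 active = mean inhibition across replicates at least about 35%, with every replicate also reaching that limit, limit read from the data; inconclusive = only one of the two criteria met; inactive = neither criterion met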;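 also: 0% = median of neutral control wells and 100% = no fluorescence left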
RAD52 inh – inhibitors of human RAD52 DNA annealing | P43351 | recombinant RAD52 DNA annealing, FRET fluorescence | inhibition, % at 18.7 µM | 360,000 tested, 0.46% active | AID 651710;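 active = every replicate showing at least 50% inhibition; inconclusive = mean inhibition at least 50% but not in every replicate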
AF4-AF9 inh – inhibitors of human MLL-AF4/AF9 interaction; P42568; AlphaScreen, biotin-AF4 peptide binding to FLAG-AF9; inhibition, % at 10 µM; 350,000 tested, 0.47% active; AID 651704;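 active = every replicate reaching a set inhibition limit, whatever the replicate mean, cut at about 25% in these data; inconclusive = mean inhibition reaches that limit but some replicates miss it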;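 also: 0% = plate neutral control median and 100% = total signal loss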
Target sequence (P42568 whole entry, looked up): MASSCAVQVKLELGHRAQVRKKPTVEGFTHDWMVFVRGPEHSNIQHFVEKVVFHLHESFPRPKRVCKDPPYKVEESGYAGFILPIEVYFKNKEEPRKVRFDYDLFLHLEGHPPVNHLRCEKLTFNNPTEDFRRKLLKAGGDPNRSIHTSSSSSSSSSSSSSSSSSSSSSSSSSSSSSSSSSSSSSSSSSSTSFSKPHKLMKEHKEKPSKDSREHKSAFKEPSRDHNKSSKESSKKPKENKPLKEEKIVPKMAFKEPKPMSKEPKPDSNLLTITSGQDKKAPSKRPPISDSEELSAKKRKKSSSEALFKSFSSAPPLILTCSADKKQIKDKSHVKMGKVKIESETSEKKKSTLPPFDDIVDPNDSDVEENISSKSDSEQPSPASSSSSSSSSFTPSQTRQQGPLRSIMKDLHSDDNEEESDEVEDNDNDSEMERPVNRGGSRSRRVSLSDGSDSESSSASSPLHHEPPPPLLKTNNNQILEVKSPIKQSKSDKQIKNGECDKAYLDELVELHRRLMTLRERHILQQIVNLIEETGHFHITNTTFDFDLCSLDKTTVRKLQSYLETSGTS
RAD54 branch – inhibitors of human RAD54 branch migration; Q92698; RAD54 Holliday junction branch migration, FAM/BHQ fluorescence; 360,000 tested, 0.14% active; inhibition, % at 10.4 µM;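 active = mean normalized replicate activity at least 40 and at least half of replicates scoring 40 or more; inconclusive = only one of the two criteria met; inactive = mean below 40 and under half of replicates reaching 40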;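 also: 0% = median of neutral control wells and 100% = median of positive control wells; inhibitors cause a drop in the FAM fluorescence signal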
Active calls of the source: *; ? = inconclusive; / = no result shown; ! = a repeat was not active. Sampled rows, rich in hits. Any-hit rate of the full collection: about 1.2%.

SMILES	N-glyco inh	CASP6 VEID inh	RAD52 inh	AF4-AF9 inh	RAD54 branch
Cc1cc(-c2nn(-c3ccccc3F)cc2CN2CCN(c3ccncc3)CC2)c(C)s1	-4	7	47	32*	13
C[C@@H]1CCCCO[C@H](CN(C)Cc2ccc3c(c2)OCO3)[C@@H](C)CN([C@@H](C)CO)C(=O)c2cc(NC(=O)Nc3ccc(C(F)(F)F)cc3)ccc2O1	/	0	61*	11	3
CCn1c2ccccc2c2cc(NC(=O)COC(=O)c3cc(S(N)(=O)=O)c(Cl)cc3Cl)ccc21	40*	-1	-5	-28	/
Cc1ccc(C(=O)N/N=C\c2ccc(OC(=O)c3cccc(F)c3)cc2)cn1	3	47*	-5	0	3
Cc1nn(-c2ccc(Cl)cc2)c(Cl)c1/C=C(\C#N)C(N)=O	9	-5	-25	-4	9
O=C(O)C[C@@H]1C[C@@H]2c3cc(NC(=O)c4ccc5c(c4)OCO5)ccc3O[C@@H]2[C@@H](CO)O1	/	-3	16	-2	8
COc1ccccc1-c1ccc2n(c1=O)C[C@H]1[C@H](CO)[C@@H](C(=O)NCc3ccccc3F)N[C@@H]21	/	-3	-3	1	-6
CCC(=O)Nc1ccc2c(c1)C(=O)N(C)C[C@H](OC)[C@@H](C)CN(C(=O)c1ccccn1)[C@H](C)CO2	/	4	-2	32*	-2
Cc1ccccc1-c1cnc2c(c1)C(=O)N([C@H](C)CO)C[C@@H](C)[C@@H](CN(C)C(=O)c1cccnc1)O2	/	-1	5	-1	-2
O=C1NC(=O)/C(=C/c2ccco2)N1	-2	0	-19	-9	-2
COc1ccc2c3c(n(C)c2c1)[C@@H](CO)NCC31CCN(C(C)=O)CC1	/	/	/	-4	/
CN(C)CC(=O)N1[C@@H]2c3ccc(-c4ccccc4)c(=O)n3C[C@H]1[C@H](CO)[C@H]2C(=O)N1CCCCC1	/	0	1	-2	10
CC(=NNc1cc(C)c2ccccc2n1)c1ccccn1	/	-18	-94	29*	/
O=C(C1CCCC1)N1CCCCN2[C@@H](CO)[C@@H](c3ccc(-c4cccc(F)c4)cc3)[C@@H]2C1	/	3	47	4	6
COc1ccc(NC(=O)N(C)C[C@@H]2Oc3ccc(NS(=O)(=O)c4ccc(F)cc4)cc3C(=O)N([C@@H](C)CO)C[C@@H]2C)cc1	/	-1	-1	-4	-2
COc1ccc2c3c([nH]c2c1)[C@H](CO)N(C(=O)CN(C)C)CC31CCN(Cc2ccncc2)CC1	/	-25	2	9	/
O=C(NC1CCCCC1)N[C@H]1C=C[C@H](CC(=O)N2CCOCC2)O[C@H]1CO	/	7	-7	1	7
C/C=C/c1ccc2c(c1)O[C@H](CN(C)C(=O)COC)[C@@H](C)CN([C@@H](C)CO)S2(=O)=O	/	-1	3	-7	-3
C[C@@H]1CCCCO[C@H](CN(C)CC2CC2)[C@@H](C)CN([C@H](C)CO)C(=O)c2cc(NC(=O)CCC(F)(F)F)ccc2O1	/	2	5	1	/
CCOc1ncccc1C(=O)N1CCN(c2cc(Cl)ccc2C)CC1	30*	0	-14	1	/
COCC(=O)Nc1ccc2c(c1)C(=O)N(C)C[C@H](OC)[C@H](C)CN(C(=O)CC1CC1)[C@H](C)CO2	/	0	-14	-5	6
CN=c1sc(C(=O)Nc2ccccc2)c(C)n1C	-1	-5	-8	-2	/
O=[N+]([O-])c1ccc(Sc2cc[n+]([O-])c3ccccc23)c([N+](=O)[O-])c1	28*	12	-8	1	2
Cc1cc(-c2csc(NCc3ccccc3)n2)c(C)n1C	1	/	/	/	-12
O=C(O)CCCN1C(=O)/C(=C\c2ccco2)SC1=S	2	32	-155	-3	/
SMILES	N-glyco inh	CASP6 VEID inh	RAD52 inh	AF4-AF9 inh	RAD54 branch
CC(=O)NN1C(=O)/C(=C\c2ccc(Br)o2)SC1=S	-3	51*	-98	-1	/
Cc1ccc(-c2csc(NC(=O)c3cccc(C)c3)c2C(=O)O)cc1	0	-1	-4	-2	-14
C[C@@H]1CCCCO[C@H](CN(C)C(=O)c2ccncc2)[C@H](C)CN([C@H](C)CO)C(=O)c2cc(NS(=O)(=O)c3ccccc3)ccc2O1	/	-2	-1	-2	0
C[C@H](CO)N1C[C@H](C)[C@@H](CN(C)S(=O)(=O)c2ccccc2F)Oc2ncc(C#Cc3cccnc3)cc2C1=O	10	36*!	-5	0	3
CC(=O)Nc1c(O)nc(SCC(=O)Nc2nnc(SCc3ccccc3)s2)[nH]c1=O	2	80*	-23	-2	/
CC=Cc1ccc2n(c1=O)C[C@H]1[C@H](CO)[C@@H](C(=O)NCCOC)[C@@H]2N1Cc1ccccc1OC (mixture of isomers)	/	1	-5	-2	/
Cc1ccc(S(=O)(=O)N2C[C@@H](O)COC[C@@H]3O[C@@H](CC(=O)NCC4CCCCC4)CC[C@H]32)cc1	/	1	60*	20	7
O=C1C=CC(n2cc(F)c(=O)[nH]c2=O)O1 (centres undefined)	1	36*	-4	-4	1
COc1cccc(C2=NOC(C(=O)NCc3ccco3)C2)c1 (centres undefined)	29*	/	/	/	13
O=C(Nc1cccc(N2C(=O)C3CCCCC3C2=O)c1)c1ccccc1 (centres undefined)	-2	10	-2	1	0
COC1=C(Br)C(=O)c2ncccc2C1=O	-11	98*	-5	-17	/
CO[C@@H]1CN(C)C(=O)c2ccc(NS(=O)(=O)c3cccc(F)c3)cc2OC[C@@H](C)NC[C@@H]1C	/	1	5	-5	/
COCCCNc1nc(N)c([N+](=O)[O-])c(Nc2cc(OC)ccc2OC)n1	4	0	-10	2	3
COc1ccc(OCCOC(=O)c2nc3nccc(C)n3n2)cc1	1	0	2	-3	/
O=C(COC(=O)c1ccc([N+](=O)[O-])o1)Nc1ccc(F)cc1	1	55*	-5	0	6
COc1ccc(C#Cc2ccc([C@H]3[C@@H](CO)N4CCCCN(C(=O)Nc5cccc(F)c5)C[C@H]34)cc2)cc1	/	/	/	/	51*
CN(C)CC(=O)N1CC2(C1)[C@H](c1ccccc1)[C@H](CO)N2S(=O)(=O)c1ccccc1	/	-2	-15	-2	/
COc1ccc(S(=O)(=O)Nc2ccc3c(c2)C(=O)N([C@H](C)CO)C[C@@H](C)[C@H](CN(C)Cc2ccc(Cl)c(Cl)c2)OCCCC[C@H](C)O3)cc1	/	/	/	/	-2
O=C1/C(=C/c2ccco2)SC(=S)N1CC1CCCO1 (centres undefined)	-3	61*	-144	?	-18
O=c1cc(-c2ccccc2Cl)oc2cccc(O)c12	-1	-10	2	4	-5
